Screening data as filed in PubChem BioAssay.
Shown are actives, neighbours in structure and some others; about 1.8% of the full set was active somewhere.
Sa ugtP lethal – kills S. aureus RN4220 lacking UgtP; S. aureus RN4220 ugtP deletion, OD600 growth, 16 h; growth inhibition, % (concentration not given with the values); 330,000 tested, 0.54% active; in the data active = growth inhibition above about 68%;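 also: plate controls were untreated wells for no effect and antibiotic for full effect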
Sa RN4220 lethal – kills Staphylococcus aureus RN4220; AID 1259311; 330,000 tested, 0.33% active; S. aureus RN4220 growth, OD600, 16 h; inhibition, % (concentration not given with the values); in the data active = inhibition above about 85%;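 also: plate controls were untreated cells for no effect and reference antibiotic for full effect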
SSB-PriA inh – inhibitors of Klebsiella pneumoniae PriA binding to SSB C-terminal tail | AlphaScreen SSBct-PriA binding, biotinylated peptide | 430,000 tested, 0.6% active | inhibition, % at 33 µM; in the data active = inhibition mostly above about 37%, no sharp cut-off; inactive = mostly below about 20%;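 also: plate controls were negative control peptide for no effect and reference peptide for full effect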
VHR inh abs – DUSP3 (human) phosphatase inhibition; recombinant VHR phosphatase, pNPP absorbance; inhibition, % at 13.3 µM; 290,000 tested, 0.52% active; AID 1654; in the data active = inhibition above about 50%
Target sequence (P51452 whole entry, looked up): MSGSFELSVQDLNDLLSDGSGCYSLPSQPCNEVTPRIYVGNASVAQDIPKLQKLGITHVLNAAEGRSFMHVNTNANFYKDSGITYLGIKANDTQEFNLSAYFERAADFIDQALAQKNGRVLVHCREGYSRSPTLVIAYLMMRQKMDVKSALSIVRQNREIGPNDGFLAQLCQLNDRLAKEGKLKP
PfHsp40 rescue – rescue of PfHsp40-mediated yeast toxicity; AID 504582; S. cerevisiae expressing PfHsp40, growth rescue, ATP luminescence; 340,000 tested, 0.68% active; growth rescue, % at 12.5 µM; in the data active = growth rescue above about 28%, passing the limit was not always enough; inconclusive = no clear call, values can overlap the other calls;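 also: yeast W303a lacking pdr1 and pdr3 grown in galactose medium; growth measured after three days at 30 °C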
Mtb hypoxia inh – Mtb hypoxia fluorescent reporter inhibition; M. tuberculosis hypoxia-regulated fluorescent reporter, fluorescence; fluorescence inhibition, % (test concentration not listed); 300,000 tested, 0.1% active; in the data active = fluorescence inhibition mostly above about 23%, no sharp cut-off; inactive = mostly below about 17%
Active calls of the source: *; i = inactive; u = inconclusive; x = no result given; + = active, no number; ! = not confirmed by another sample.

SMILES | Sa ugtP lethal | Sa RN4220 lethal | SSB-PriA inh | VHR inh abs | PfHsp40 rescue | Mtb hypoxia inh
CC1(C(=O)NN=Cc2ccc([N+](=O)[O-])o2)CC1(Br)Br (configuration not stated) | 89* | 82 | 1 | x | x | 1
Cc1ccc(S(=O)(=O)NC(=O)c2cc(C)n(C3CC3)c2C)cc1 | 3 | 4 | 6 | 18 | 2 | 13
COc1ccc(-n2c(-c3ccc(F)cc3)cnc2SCC(=O)NCc2ccco2)cc1 | -7 | 4 | 49* | -4 | 6 | 3
CC1CN(C(=O)/C=C/c2ccc3c(c2)OCO3)CC(C)O1 (configuration not stated) | -1 | 0 | -4 | 14 | 0 | 91*
CCOc1ccccc1NC(=O)c1ccc2c(c1)C(=O)N(C(C)(C)C)C2=O | 2 | 0 | -7 | 22 | 0 | 9
CC(=NNC(=O)c1ccc(NS(=O)(=O)c2cccs2)cc1)c1ccc(O)cc1O | -3 | 3 | 2 | x | x | 16
CC(=O)Nc1ccc(S(=O)(=O)NCc2ccc3[nH]c(C)cc3c2)cc1 | -8 | -8 | 38 | -2 | -1 | 1
O=C(NC(=S)Nc1ccccc1N1CCCC1)c1ccccc1[N+](=O)[O-] | 79 | 17 | 57* | 27 | 6 | 6
COc1ccccc1/C=C/c1ccc2cccc(O)c2n1 | 17 | 11 | 4 | 53* | 0 | -10
O=C(O)C1Cc2[nH]cnc2C(c2ccccc2)N1 (configuration not stated) | x | x | -5 | x | x | x
CC(NC(=O)CNC(=O)c1cccc(Cl)c1)c1ccccc1 (configuration not stated) | 8 | -2 | 66* | -10 | 0 | 14
O=C(CSCc1ccc(Br)cc1)N/N=C/c1ccc(Sc2cccc3cccnc23)o1 | x | x | + | x | x | x
COc1ccccc1-c1ccc(SCc2ccc(C)cc2)nn1 | 1 | 55 | 7 | 22 | 26* | 14
Cn1cnc([N+](=O)[O-])c1S(=O)(=O)Oc1cccc2ccccc12 | 91* | 52 | -9 | x | u | x
O=C(NN=Cc1ccc(Cl)c([N+](=O)[O-])c1)c1cc(-c2ccc3c4c(cccc24)CC3)n[nH]1 | 4 | -10 | x | x | x | 14
Cc1ccsc1C(=O)C1CCCN(Cc2cnc(N3CCOCC3)s2)C1 (configuration not stated) | 3 | 8 | 5 | 32 | 0 | -4
CC1CCN(S(=O)(=O)c2ccc(C(=O)NNC(=O)C3CC3)cc2)CC1 | -9 | -1 | -1 | 30 | 124* | -5
COc1cc(OC)c2ccc(=O)oc2c1C(CCN1CCN(c2ccccc2)CC1)c1ccc(N(C)C)cc1 (configuration not stated) | 6 | 7 | 55* | 26 | 1 | -5
CC(=O)c1c(O)cc(O)c(C(C)=O)c1O | 89* | 86* | -8 | 26 | -1 | x
OCCCCNCc1ccc(OCc2ccccc2)cc1 | 0 | 1 | 11 | 52* | -1 | 3
CC(=NNC(=O)c1ccc(NS(=O)(=O)c2cccs2)cc1)c1ccccc1 | 13 | 2 | -2 | x | x | 7
O=C(O)C[C@@H]1C(=O)O[C@@H]2C(COC(=O)c3cc(O)c(O)c(O)c3)O[C@@H](OC(=O)c3cc(O)c(O)c(O)c3)[C@@H](OC(=O)c3cc(O)c(O)c4c3[C@H]1[C@H](O)C(=O)O4)[C@H]2OC(=O)c1cc(O)c(O)c(O)c1 (some centres not stated) | x | x | x | 114* | x | x
Nc1ccc(-c2nnc(Nc3ccccc3)s2)cc1 | x | x | 4 | x | x | x
COc1ccc(CSc2ccc(-c3nc4ccccn4c3NCc3ccccc3)cc2OC)cc1 | 4 | 5 | 0 | x | 4 | -1
COC(=O)C1=C(C)N(C)C(=O)NC1c1cc2c(cc1[N+](=O)[O-])OCO2 (configuration not stated) | 5 | 2 | -4 | 8 | 35* | 1
SMILES | Sa ugtP lethal | Sa RN4220 lethal | SSB-PriA inh | VHR inh abs | PfHsp40 rescue | Mtb hypoxia inh
O=C(Oc1ccc(Cl)c2cccnc12)c1ccc(F)cc1 | x | x | -12 | x | x | x
C=CCNC(=O)N1c2ccccc2Sc2ccccc21 | -4 | 1 | 22 | 66 | 57* | 14
CC1(C)SC2C(NC(=O)C(N)c3ccc(O)cc3)C(=O)N2C1C(=O)O (configuration not stated) | 61 | 24 | x | x | x | 4
O=c1[nH]sc2cc(F)ccc12 | 87* | 98* | -4 | 25 | 1 | 4
CNC(=S)N/N=C(\C)c1ccc(C(C)(C)C)cc1 | x | x | x | 60* | 0 | x
CCOc1ccc(/C=C2\SC(=S)N(NS(=O)(=O)c3ccccc3)C2=O)cc1OC | 32 | 61 | 2 | 13 | 60* | 6
COc1cnc(-c2ccccn2)nc1Sc1ccc(C)cc1 | 1 | 4 | -7 | 5 | 359* | 20
CC1(C)Cc2c(sc3ncn4nnnc4c23)CO1 | x | x | x | 52* | x | x
CC(=O)OCC1=C(C(=O)O)N2C(=O)[C@@H](NC(=O)Cc3cccs3)[C@H]2SC1 | 99* | 99* | 5 | -3 | 0 | x
COc1ccc2c(C)cc(SCC(=O)NCCc3ccc(OC)c(OC)c3)nc2c1 | x | x | 0 | x | x | x
O=C(NNC(=S)Nc1ccc(Cl)c(Cl)c1)c1ccccn1 | 33 | 50 | 92* | 22 | u | 4
O=C(Nc1nccs1)c1ccc(NC(=O)C2CC=CCC2C(=O)O)cc1 (configuration not stated) | -12 | -2 | -11 | 53* | 0 | -4
CN(C)[C@@H]1C(=O)C(C(N)=O)=C(O)[C@@]2(O)C(=O)C3=C(O)c4c(O)cccc4[C@@](C)(O)C3[C@H](O)C12 (some centres not stated) | x | x | 3 | x | u | x
CS(=O)(=O)N1CCC(C(=O)Nc2nc3c(s2)Cc2ccccc2-3)CC1 | x | x | 8 | x | x | x
c1ccc2c(-c3cc(C4CCNCC4)[nH]n3)cccc2c1 | 0 | 2 | 39* | 20 | -1 | 13
O=C(NC(=S)NCc1ccco1)c1cccc(Cl)c1 | x | x | x | 2 | 0 | x
COC(=O)c1cc2c(ccn2-c2ccc(F)cc2)n1CC(C)C | 74 | 9 | -12 | 11 | 1 | 21
COc1cc(/C=C2\SC(N)=NC2=O)ccc1OCC(=O)Nc1ccc(C)cc1 | -8 | 6 | x | 14 | 1 | 53*
O=C(CSc1nc(=O)n(C[C@H]2CCCO2)c2c1CCCC2)NCc1ccco1 | x | x | -4 | x | x | x
Fc1ccc(F)c(C2=NNC(=Nc3ccccc3F)SC2)c1 | 1 | -1 | 38 | 2 | 4 | 13
COc1ccc(CC(=O)NNC(=O)c2ccc(=O)n(Cc3ccccc3)c2)cc1 | x | x | -7 | x | x | x
Cc1ccc(C)n1/N=C1\NC(=O)CS1 | x | x | i | x | x | x
Cc1[nH]n(-c2ccccc2)c(=O)c1C(=O)c1cccc(F)c1 | -4 | 24 | 9 | -5 | -1 | 13
O=[N+]([O-])c1ccccc1NN=C1CC2CC=CC12 (configuration not stated) | 6 | 7 | 71* | x | x | 11
O=C(Nc1cccc(O)c1)c1cccc(C(=O)Nc2cccc(O)c2)c1 | 4 | 0 | 32 | 16 | 0 | 47*
SMILES | Sa ugtP lethal | Sa RN4220 lethal | SSB-PriA inh | VHR inh abs | PfHsp40 rescue | Mtb hypoxia inh
CS(=O)(=O)Nc1ccccc1C(=O)OCC(=O)N1CCC(c2ccccc2)=N1 | 5 | 4 | -5 | x | 6 | 33*
Cc1ccc2nc(N3CCOCC3)c(C=O)cc2c1 | -7 | 5 | 1 | 16 | -1 | 1
Cc1cc(C(=O)N/N=C\c2cccs2)n[nH]1 | x | x | -1 | x | x | x
O=C(Nc1ccccc1Cl)c1cccs1 | -4 | 5 | -1 | -1 | 14 | x
O=[N+]([O-])c1ccc(NCCCN2CCOCC2)c2ncccc12 | 9 | 5 | -2 | 12 | 0 | 7
COc1cc(NC(=O)C2CCCN(c3ncnc4c3nc3n4CCCCC3)C2)cc(OC)c1OC (configuration not stated) | 3 | 8 | -12 | 18 | 44* | 5
O=C1C2ON(c3ccccc3)C(c3ccncc3)C2C(=O)N1c1ccccc1 (configuration not stated) | -4 | 8 | 7 | 24 | -2 | 5
Cc1ccc(C)c(CC(=O)Nc2onc3c2CCCC3)c1 | x | x | -6 | x | x | x
CCCCN(C)S(=O)(=O)c1cc2c(cc1Br)CCN2C(=O)C1CC1 | -7 | 10 | -3 | x | 123* | 3
O=C(Nc1nc2c(s1)CN(C(=O)c1ccc3nc[nH]c3c1)CC2)c1ccsc1 | x | x | -13 | x | x | x
O=C1c2ccccc2C2(c3ccccc3)N1CCN2C(=O)C(Cl)(Cl)Cl (configuration not stated) | 21 | 7 | 17 | 26 | 122* | 17
